Records with an inconclusive call do not appear. Active and inactive are the calls of the source. Unless noted, calls come from the whole dose curve; as a rule, active = well fitted curve in the direction sought with a large enough effect in the repeat runs; inconclusive = weak or mixed curves; inactive = no such curve, though single readings can be large; an effect the other way counts as inactive or inconclusive. Residues, ends and D or L forms follow the SMILES beside them.
Legend:
[1] = qHTS assay to identify small molecule agonists of the NFkB signaling pathway (AID 1159509; active = well fitted curve in the direction sought with a large enough effect in the signal ratio in the repeat runs, not every such curve was filed as active; the % refers to the signal ratio; note: series mostly up to about 61 µM)
Summary of the method: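 Pathway activation was measured in ME-180 cells stably expressing beta-lactamase under NF-kB response element control. Substrate cleavage was read as the 460/530 nm emission shift after 5 hr compound incubation.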

[2] = qHTS assay to identify small molecule agonists of the NFkB signaling pathway - cell viability counter screen (AID 1159515; calls by dose curve; note: series mostly up to about 61 µM; nearly all actives have a fitted effect of over 55% in size)
Summary of the method: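 Cells are seeded (2,000 NFkB-bla ME-180 per well), rested overnight, and dosed with DMSO-dissolved compounds for 5 hr at 37 C. Viability is then read by CellTiter-Glo luminescence after 30 min at room temperature.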

[3] = qHTS assay to identify small molecule agonists of the endoplasmic reticulum stress response signaling pathway (AID 1159516; active = well fitted activation curve with a large enough effect in the signal ratio in the repeat runs, not every such curve was filed as active; the % refers to the signal ratio)
Summary of the method: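 Cells are seeded at 1,500 per well and incubated overnight. Compounds in DMSO are added for 5 hr at 37 C, then beta-lactamase FRET substrate for 2 hr at room temperature, and fluorescence at 460 and 530 nm is measured.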

[4] = qHTS assay to identify small molecule agonists of the endoplasmic reticulum stress response signaling pathway - cell viability counter screen (AID 1159517; calls by dose curve;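 note: HeLa cells carrying an ER stress response element beta-lactamase reporter; series mostly up to about 61 µM; nearly all actives have a fitted effect of over 50% in size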)
Summary of the method: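 Cpd-treated ESRE-bla HeLa (5 hr, 37 C) → LiveBLAzer 2 hr RT → CellTiter-Glo 30 min RT → luminescence.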

[5] = qHTS assay to identify small molecule antagonists of the retinoid-related orphan receptor gamma (ROR-gamma) signaling pathway - cell viability counter screen (AID 1159520); note: nearly all actives have a fitted effect of over 50% in size
Summary of the method: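 Tet-on ROR gamma CHO cells (1,000/well) were plated 4 hr, given compounds in DMSO for 2 hr at 37 C, then induced with 1 uM final doxycycline for 16 hr. Viability was read as ATP by CellTiter-Glo luminescence after 30 min.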

[6] = target: Nuclear receptor ROR-gamma (Homo sapiens) (UniProt P51449); experiment: qHTS assay to identify small molecule antagonists of the retinoid-related orphan receptor gamma (ROR-gamma) signaling pathway (AID 1159521;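 note: CHO cells with doxycycline inducible ROR-gamma driving an RORE luciferase reporter; top concentration of the series differs between compounds; nearly all actives have a fitted effect of over 50% in size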)
Summary of the method: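 Tet-on RORγ CHO cells carrying a ROR response element–luciferase reporter were pretreated with compounds for 2 h, then induced with 1 uM (final) doxycycline hyclate for 16 h at 37 C. Antagonism was read as decreased ONE-Glo luminescence.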

[7] = qHTS assay to identify small molecule agonists of the AP-1 signaling pathway - cell viability counter screen (AID 1159525; calls by dose curve; note: nearly all actives have a fitted effect of over 55% in size)
Summary of the method: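 Each titration point was normalised to DMSO and tetra n-octyl ammonium bromide controls. The read was Cell Titer Glo luminescence after 30 min at RT, following 5 h compound exposure of ME-180 AP-1-bla cells at 37 °C.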

[8] = qHTS assay to identify small molecule agonists of the AP-1 signaling pathway (AID 1159526; calls by dose curve)
[9] = target: Retinoic acid receptor RXR-alpha (Homo sapiens) (UniProt P19793); experiment: qHTS assay to identify small molecule agonists of the RXR signaling pathway (AID 1159527; calls by dose curve; note: nearly all actives have a fitted effect of over 35% in size)
Summary of the method: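 GeneBLAzer RXR-alpha-UAS-bla HEK 293T cells in medium with 2% charcoal-stripped FBS, pre-incubated 5 hr at 37 C, then exposed to compounds 16 hr. Beta-lactamase reporter read by FRET substrate, 2 hr room temperature, 460/530 nm emission.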

[10] = qHTS assay to identify small molecule agonists of the RXR signaling pathway - cell viability counter screen (AID 1159529); note: series mostly up to about 77 µM; nearly all actives have a fitted effect of over 50% in size
Summary of the method: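 RXR-alpha-UAS-bla HEK 293T cells in medium with 2% charcoal-stripped FBS were preincubated 5 hr, then exposed to compounds for 16 hr at 37 C. Viability was read as CellTiter-Glo luminescence after 30 min at room temperature.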

[11] = qHTS assay to identify small molecule antagonists of the retinoid acid receptor (RAR) signaling pathway - cell viability counter screen (AID 1159551); note: nearly all actives have a fitted effect of over 35% in size
Summary of the method: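 Cells (C3RL4) are plated, incubated overnight, dosed with compound in DMSO, then given retinol at 1 uM final. After 6 h at 37 C, CellTiter-Glo is added and luminescence read following 30 min at room temperature.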

[12] = qHTS assay to identify small molecule antagonists of the retinoic acid receptor (RAR) signaling pathway (AID 1159552; note: nearly all actives have a fitted effect of over 50% in size)
Summary of the method: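 RARE-luc C3RL4 cells; cpds + 1 uM (final) retinol, 6 hr, 37 C/5% CO2; luciferase reagent, 30 min RT, luminescence readout. Inhibitors of retinol-driven signal scored.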

[13] = qHTS assay to identify small molecule agonists of the retinoic acid receptor (RAR) signaling pathway (AID 1159553)
Summary of the method: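 Seed C3RL4 reporter cells at 1,000 per well and incubate overnight at 37 C. Add compounds in DMSO, incubate 6 hr. Add luciferase reagent, wait 30 min at room temperature, read luminescence.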

[14] = qHTS assay to identify small molecule agonists of the vitamin D receptor (VDR) signaling pathway - cell viability counter screen (AID 743224)
Summary of the method: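 Cells: VDR-bla, 2,000/well, settled 4 h. Treatment: compounds in DMSO, 16 h, 37C/5% CO2. Readout: CellTiter-Glo luminescence after 30 min RT.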

[15] = qHTS assay to identify small molecule antagonists of the vitamin D receptor (VDR) signaling pathway - cell viability counter screen (AID 743225); note: nearly all actives have a fitted effect of over 50% in size
Summary of the method: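 VDR-bla HEK 293T cells, 4 h pre-incubation at 37C, then compound plus 1-alpha,25-dihydroxyvitamin D3 (3 nM final) for 16 h. After the beta-lactamase FRET read, CellTiter-Glo was added to the same wells; luminescence after 30 min at room temperature.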

[16] = qHTS assay to identify small molecule antagonists of the estrogen related receptor (ERR) signaling pathway - cell viability counter screen (AID 1224818); note: series mostly up to about 46 µM
Summary of the method: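 ERR cells, 2,000/well; 6 h settle at 37 C/5% CO2; compound pin transfer (DMSO); 17.5 h at 37 C; CellTiter-Fluor, 30 min, fluorescence read.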

[17] = qHTS assay to identify small molecule antagonists of the estrogen related receptor signaling pathway with the pleiotropic PPARgamma coactivator (PGC) cell viability counter screen (AID 1224822;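 note: series mostly up to about 46 µM; viability read after 17.5 h compound exposure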)
Summary of the method: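 Multiplexed viability counter screen run in PGC/ERR cells treated with compounds for 17.5 h at 37 C; live-cell protease signal measured by CellTiter-Fluor fluorescence.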

Measured: Potency

Chain of Retinoic acid receptor RXR-alpha (Homo sapiens) (P19793 whole entry, looked up): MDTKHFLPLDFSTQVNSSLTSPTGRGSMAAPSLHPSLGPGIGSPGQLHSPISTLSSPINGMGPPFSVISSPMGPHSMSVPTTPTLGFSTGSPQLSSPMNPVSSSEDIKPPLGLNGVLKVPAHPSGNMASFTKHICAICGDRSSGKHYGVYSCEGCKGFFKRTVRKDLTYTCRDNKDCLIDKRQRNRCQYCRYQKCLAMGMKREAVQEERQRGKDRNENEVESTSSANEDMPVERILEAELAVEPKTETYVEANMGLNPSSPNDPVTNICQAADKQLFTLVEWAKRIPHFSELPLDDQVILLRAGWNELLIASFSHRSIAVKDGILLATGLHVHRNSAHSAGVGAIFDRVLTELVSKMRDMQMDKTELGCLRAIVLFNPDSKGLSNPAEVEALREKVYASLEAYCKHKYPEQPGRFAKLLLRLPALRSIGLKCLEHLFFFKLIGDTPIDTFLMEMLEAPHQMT

Nc1ccc(C(=O)O)cc1
not listed: [14] | [15] | [16] | [17]
inactive: all other assays above

CC(O)C(=O)O (configuration not stated)
not listed: [16] | [17]
inactive: all other assays above

C1N2CN3CN1CN(C2)C3
not listed: [15] | [16] | [17]
inactive: all other assays above

COC(=O)[C@H](Cc1ccccc1)NC(=O)[C@@H](N)CC(=O)O (H-Asp-Phe-OMe)
not listed: [16] | [17]
inactive: all other assays above

Cc1cc(=O)[nH]c(=S)[nH]1
not listed: [12] | [13] | [14] | [15] | [16] | [17]
inactive: all other assays above

O=NO
not listed: [16] | [17]
inactive: all other assays above

Cc1cn([C@H]2C[C@H](N=[N+]=[N-])[C@@H](CO)O2)c(=O)[nH]c1=O
not listed: [14] | [16] | [17]
inactive: all other assays above

CC(C)[C@@H]1CC[C@@H](C)C[C@H]1O
not listed: [15] | [16] | [17]
inactive: all other assays above

CCCNC(=O)NS(=O)(=O)c1ccc(Cl)cc1
not listed: [14]
inactive: all other assays above
